Growth data for 8 molecules are collected here from PubChem BioAssay (NCI).

Structures are written as SMILES. About 83,000 compounds went through this panel and 20% of them were active in at least one assay; those are over-represented in the sample as a whole.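 Note: values are percent growth. 100 is the growth of untreated cells, values between 100 and 0 indicate rising inhibition; between -100 and 0 indicates cell death.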 Unmarked numbers belong to inactive results. Active and inactive are the calls of the source. Rule for the calls: active = growth percent below 10; inactive = the rest.

Common to all, as to test: NCI-60 one-dose screen, 48 h (100 = growth as untreated, 0 = no growth, -100 = all killed)
Holding throughout (conditions): 10 µM

Test [1] deals with DU-145 prostate.
Test [2] deals with K-562 leukemia.
Test [3] relates to MALME-3M melanoma.
Test [4] relates to MDA-MB-231 breast.
Test [5] deals with RXF 393 renal.
Test [6] concerns SF-268 CNS.
In test [7] the test system is SF-295 CNS.
In test [8] the test system is SF-539 CNS.
Test [9] concerns M14 melanoma.
The test system of test [10] is HCT-15 colon.
Test [11] deals with HT29 colon.
In test [12] the test system is SNB-75 CNS.
Test [13] has as its system SNB-19 CNS.
The subject of test [14] is U251 CNS.
For test [15], the system named is PC-3 prostate.
In test [16] the test system is SK-MEL-5 melanoma.
The test system of test [17] is UACC-62 melanoma.
Test [18] deals with LOX IMVI melanoma.
For test [19], the system named is SK-MEL-28 melanoma.
Test [20] concerns UACC-257 melanoma.

For the molecule `COc1cc(-c2csc(NC(=O)Nc3ccc(Cl)c(C(F)(F)F)c3)n2)cc(OC)c1OC`, the growth in [1] was 14.4%; in test [2] it was 14.2%; in test [3] it was -28.1% (active); in test [4], -32.2% (active); in test [5] it was -6.49% (active); in [6] it was 21.3%. For the same molecule, the growth in test [7] was -34.7% (active); in test [8], 5.05% (active); in test [9], -4.86% (active); in test [10], 10.5%; in test [11] it was 4.27% (active); in test [12], -7.01% (active). Moreover, the growth was 13.2% in test [13]; -9.73% (active) in test [14]; -0.311% (active) in [15]; -79.9% (active) in [16]; 1.56% (active) in test [17]; -19.2% (active) in test [18]. For the same molecule, in test [19], the growth is 15.3%.
With `CC(C)(C)c1ccc(S(=O)(=O)N[C@H]2CC[C@H]3[C@@H]4CCc5cc(O)c([N+](=O)[O-])cc5[C@H]4CC[C@]23C)cc1`, the growth in test [1] is 67.4%; in [2], 70.1%; in test [3], 67.1%; in [4] it was 35.7%; in test [5], 42.5%; in test [6] it was 72.6%. Besides, the growth in test [8] was 81.5%; in [20] it was 77.7%; in [9] it was 78.5%; in test [10], 87.9%; in test [11], 70%; in test [12], 5.54% (active). The growth in test [15] is 47.4%; in [16], 83.5%; in test [19], 77%.
Turning to `COc1ccc(/C=C/c2nnc(/C=C/c3ccc(OC)c(OC)c3)o2)cc1OC`, the growth in test [1] was 49.2%; in [2], 14.8%; in test [3] it was 57.1%; in [4], 17.8%; in test [5] it was 27.4%; in [6], 41.9%. Besides, the growth in [7] was 12.5%; in test [8], -11.8% (active); in test [9] it was 5.44% (active); in test [10] it was 21.6%; in test [11], -7.7% (active); in test [12] it was 38.4%. Further, the growth in test [13] is 14.8%; in [14], 16.2%; in test [16], 2.81% (active); in [17] it was 9.17% (active); in test [18], 4.41% (active); in [19], 30.6%.
As for `COc1ccc([C@H]2[C@H](C(=O)Nc3cccnc3)c3ccccc3C(=O)N2c2ccccc2)cc1`, the growth in test [1] is 107%; in test [2], 99.9%; in test [3], 108%; in [4], 95.9%; in test [5], 94.2%; in [6], 93.9%. The growth was 70.7% in test [7]; 114% in test [8]; 86.2% in [9]; 78.1% in [10]; 81.3% in [11]; 98.9% in test [12]. Moreover, the growth is 88.4% in [13]; 74.8% in [14]; 79.4% in test [16]; 92.3% in test [17]; 92.5% in test [18]; 102% in [19].
Turning to `Cc1cn(-c2cccc(NC(=O)c3ccc(C)c(Nc4nccc(-c5cccnc5)n4)c3)c2)cn1`, the growth was 13.3% in test [1]; -22.5% (active) in [2]; 42% in [3]; -48.5% (active) in test [4]; -49.5% (active) in test [5]; 15.8% in test [6]. Further, the growth in [8] is -33.3% (active); in [20], 29.1%; in test [9], 22.6%; in test [11], -43.4% (active); in test [12], -45% (active); in test [13], 51.2%. The growth in [15] is 34.4%; in [16] it was 40.2%; in test [17] it was 3.99% (active); in test [18] it was -65.5% (active); in test [19], -37.6% (active).
For `CC(=O)N[C@H](C(=O)N[C@@H](CCCNC(=N)N)C(=O)N[C@@H](CCCCN)C(=O)N[C@@H](CCCNC(=N)N)C(=O)NC(C(=O)N[C@@H](CC(C)C)C(=O)N[C@@H](CCCNC(=N)N)C(=O)N[C@@]1(C)CCC/C=C\CCC[C@@](C)(C(=O)N[C@@H](CCCNC(=N)N)C(=O)N[C@@H](CCC(=O)O)C(=O)N[C@@H](CC(C)C)C(=O)N[C@H](C(=O)N[C@@H](CCC(=O)O)C(N)=O)C(C)C)NC(=O)[C@H](CCC(N)=O)NC(=O)[C@H](CC(C)C)NC(=O)[C@H](CC(C)C)NC1=O)[C@@H](C)O)C(C)C` (stereo partly specified), the growth in [1] is -58.3% (active); in [2], -44.5% (active); in test [3], -68.7% (active); in [4] it was -52.1% (active); in [5], -43.9% (active); in [6], -80.9% (active). Moreover, the growth in test [7] was -4.34% (active); in [8], -78% (active); in test [9] it was -61.2% (active); in test [10], 16.2%; in test [11] it was 26.9%; in test [12], -16.4% (active). The growth was 31.7% in test [13]; -75.5% (active) in test [15]; -83.9% (active) in test [16]; -68.1% (active) in test [17]; 33.2% in [18]; -37.7% (active) in [19].
`CCn1c2ccc(O)cc2c2c(C)c3c[n+](C)ccc3c(C)c21`: the growth in test [1] is 53.7%; in [2], 60%; in test [3], -20.4% (active); in test [4] it was 71.7%; in test [5], 57.1%; in test [6], -10.1% (active). Besides, the growth was 13.6% in test [7]; 12.1% in test [8]; 51.8% in [9]; 81.2% in [10]; 55.8% in test [11]; 31% in test [12]. Further, the growth in test [13] is -3.45% (active); in [14] it was 3.41% (active); in test [16], 7.6% (active); in [17], 16.6%; in test [18] it was 62.2%; in test [19] it was 31.8%.
On to `O=C(O)c1ccc(-n2cc(CNc3ccc(Oc4ccccc4)cc3)c(-c3ccccc3)n2)cc1`, for which the growth in test [1] was 99.8%; in test [2], 78.3%; in test [3], 88.6%; in test [4] it was 92%; in test [5], 86.9%; in [6], 90.2%. In addition, the growth was 72.1% in test [7]; 90.6% in [8]; 97.2% in [9]; 72.9% in [10]; 102% in test [11]; 81.6% in [12]. For the same molecule, the growth in test [13] is 87.7%; in test [14], 83.3%; in test [16] it was 96.8%; in test [17] it was 83.4%; in [18], 90.4%; in test [19] it was 86.8%.
